# In PubChem BioAssay (Tox21):
# Values joined by “and” are separate entries in the source; they are usually repeats but may differ in a detail not shown here. Equal entries are not always repeated. Records with an inconclusive call do not appear. Entries that show only a call come without a potency. The source holds several records for some structures; these can differ, active in one and inactive in another. Active and inactive are the calls of the source. Unless noted, calls follow the shape of the dose curve; as a rule, active = well fitted curve in the direction sought with a large enough effect in the repeat runs; inconclusive = weak or mixed curves; inactive = no such curve, though single readings can be large; an effect the other way counts as inactive or inconclusive.
# Legend:
# [1] = qHTS assay to identify small molecule agonists of the hypoxia (HIF-1) signaling pathway - cell viability counter screen (AID 1224844; calls by dose curve; also: nearly all actives have a fitted effect of over 50% in size; also: potency is read from the fitted curve at half-maximal effect)
# Outline: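 Cells (HRE-bla ME-180, 2,000 per well) sat 5 hrs at 37C, got compound for 17 hrs, were read for CCF4-AM FRET, and were finally lysed with CellTiter-Glo for a 30 min room-temperature luminescence read.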
# [2] = qHTS assay to identify small molecule agonists of H2AX (AID 1224845; active = well fitted activation curve with a large enough effect in the signal ratio in the repeat runs, not every such curve was filed as active; the % refers to the signal ratio; also: potency is read from the fitted curve at half-maximal effect)
# Outline: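 Phospho-H2AX Ser139 measured by HTRF (ex 320 nm; em 665 and 620 nm) after 24 hr antibody incubation. Compounds, 15 concentrations, 0.76% DMSO, were applied to CHO-K1 cells for 3hr at 37C before lysis.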
# [3] = qHTS assay to identify small molecule agonists of H2AX - cell viability counter screen (AID 1224847; calls by dose curve; also: nearly all actives have a fitted effect of over 30% in size; also: potency is read from the fitted curve at half-maximal effect)
# Outline: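 Cells plated first: CHO-K1, 1000 per well in 10% FBS medium, incubated overnight at 37C. Then 15-point compound titration added (final DMSO 0.76%) for 3 hr. Finally CellTiter-Glo added and luminescence read.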
# [4] = qHTS assay to identify small molecule antagonists of the estrogen related receptor (ERR) signaling pathway from Tox21 library (AID 1224848); also: nearly all actives have a fitted effect of over 50% in size; also: potency is read from the fitted curve at half-maximal effect
# Outline: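 Antagonist-mode screen of the Tox21 10K library in an NTP-provided ERR reporter cell line; 18 h compound exposure at 37 C, luminescence measured with ONE-Glo.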
# [5] = qHTS assay to identify small molecule agonists of the estrogen related receptor (ERR) signaling pathway from Tox21 library (AID 1224849; calls by dose curve; also: nearly all actives have a fitted effect of over 15% in size); settings: ERR reporter cell line, ONE-Glo luciferase, 18 h
# Outline: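 Screening used an NTP-provided ERR luciferase cell line. Compounds in DMSO were added 6 h after seeding and left 18 h at 37 C before a 30 min ONE-Glo step and luminescence reading.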
# [6] = qHTS RealTime-Glo MT Cell Viability Assay in HEK293 cells - 32 hour (AID 1224868); also: nearly all actives have a fitted effect of over 50% in size; also: potency is read from the fitted curve at half-maximal effect
# Outline: (§1)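 Viability tracked continuously by luminescence as live cells reduce a prosubstrate for NanoLuc; HEK293 cells preincubated 5 h, compound-treated at 37 C, and read at 0, 8, 16, 24, 32 and 40 h.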
# [7] = A CellTox Green Cytotoxicity Assay to monitor cytotoxicity in HEK293 cells - 0 hour (AID 1224869); also: nearly all actives have a fitted effect of over 50% in size
# Outline: (§2)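 Fluorescence intensity, read at 0, 8, 16, 24, 32 and 40 h of compound treatment, reflected dye binding to DNA of dead HEK293 cells; compounds (23 nL, DMSO) were added 5 h after plating cells with reagent.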
# [8] = qHTS RealTime-Glo MT Cell Viability Assay in HepG2 cells - 40 hour (AID 1224870); also: nearly all actives have a fitted effect of over 50% in size
# Outline: (§3)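 Real-time viability: cells seeded at 600 per well together with NanoLuc and cell-permeant prosubstrate, compounds added after 5 h incubation. Luminescence tracked at 0, 8, 16, 24, 32 and 40 h of exposure.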
# [9] = A CellTox Green Cytotoxicity Assay to monitor cytotoxicity in HEK293 cells - 40 hour (AID 1224871); also: nearly all actives have a fitted effect of over 45% in size
# Outline: as §2
# [10] = qHTS RealTime-Glo MT Cell Viability Assay in HEK293 cells - 16 hour (AID 1224872); also: nearly all actives have a fitted effect of over 50% in size; also: potency is read from the fitted curve at half-maximal effect
# Outline: as §1
# [11] = qHTS RealTime-Glo MT Cell Viability Assay in HepG2 cells - 8 hour (AID 1224873); also: nearly all actives have a fitted effect of over 55% in size
# Outline: as §3
# [12] = qHTS RealTime-Glo MT Cell Viability Assay in HEK293 cells - 40 hour (AID 1224874); settings: RealTime-Glo luminescence; max response: stronger effect = lower value; also: nearly all actives have a fitted effect of over 50% in size; also: potency is read from the fitted curve at half-maximal effect
# Outline: (§4)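 Viable HEK293 cells reduce a cell-permeant prosubstrate; the product diffuses out and is consumed by NanoLuc in the medium to give light. Compounds went in after a 5 h incubation and plates were read over the treatment course.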
# [13] = A CellTox Green Cytotoxicity Assay to monitor cytotoxicity in HEK293 cells - 24 hour (AID 1224875); also: nearly all actives have a fitted effect of over 45% in size
# Outline: as §2
# [14] = A CellTox Green Cytotoxicity Assay to monitor cytotoxicity in HepG2 cells - 16 hour (AID 1224876); also: nearly all actives have a fitted effect of over 45% in size
# Outline: (§5)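 Using 1536-well format, dye-containing HepG2 suspension was seeded, allowed 5 h at 37 C/5% CO2, dosed by pintool with compounds, positive and negative controls, and imaged for fluorescence across 40 h.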
# [15] = qHTS RealTime-Glo MT Cell Viability Assay in HepG2 cells - 32 hour (AID 1224877); also: nearly all actives have a fitted effect of over 55% in size
# Outline: (§6)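 Viability was tracked continuously by NanoLuc luminescence from prosubstrate reduced by living HepG2 cells, at successive time points over 40 h of compound exposure. Cells with reagent were preincubated 5 h at 37 °C before compound addition.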
# [16] = A CellTox Green Cytotoxicity Assay to monitor cytotoxicity in HepG2 cells - 24 hour (AID 1224878); also: nearly all actives have a fitted effect of over 45% in size
# Outline: as §5
# [17] = A CellTox Green Cytotoxicity Assay to monitor cytotoxicity in HepG2 cells - 40 hour (AID 1224879); also: nearly all actives have a fitted effect of over 40% in size; also: potency is read from the fitted curve at half-maximal effect
# Outline: as §5
# [18] = qHTS RealTime-Glo MT Cell Viability Assay in HEK293 cells - 0 hour (AID 1224880)
# Outline: as §4
# [19] = qHTS RealTime-Glo MT Cell Viability Assay in HepG2 cells - 24 hour (AID 1224867); also: nearly all actives have a fitted effect of over 50% in size
# Outline: as §6
compound,measurement,setting,value
CCCC(=O)c1ccccc1,Potency,[1],inactive
same,Potency,[2],inactive
same,Potency,[3],inactive
same,Potency,[4],inactive
same,"activity change, positive = activation",[5]; at 92.4 µM (top of the series),1.85% (inactive)
same,Potency,[6],inactive
same,Potency,[7],inactive
same,Potency,[8],inactive
same,Potency,[9],inactive
same,Potency,[10],inactive
same,Potency,[11],inactive
same,max response,[12],2.03% (inactive)
same,Potency,[13],inactive
same,Potency,[14],inactive
same,Potency,[15],inactive
same,Potency,[16],inactive
same,Potency,[17],inactive
same,Potency,[18],inactive
N[C@@H]1CONC1=O,Potency,[1],inactive
same,Potency,[2],inactive
same,Potency,[3],inactive
same,Potency,[4],inactive
same,"activity change, positive = activation",[5]; at 42.5 µM (top of the series),7.16% (inactive)
same,Potency,[19],inactive
same,Potency,[6],inactive
same,Potency,[7],inactive
same,Potency,[8],inactive
same,Potency,[9],inactive
same,Potency,[11],inactive
same,Potency,[13],inactive
same,Potency,[15],inactive
same,Potency,[18],inactive
CC(=O)OCC1=C(C(=O)O)N2C(=O)[C@@H](NC(=O)Cc3cccs3)[C@H]2SC1,Potency,[1],inactive
same,Potency,[2],inactive
same,Potency,[3],inactive
same,Potency,[19],inactive
same,Potency,[6],inactive
same,Potency,[7],inactive
same,Potency,[8],inactive
same,Potency,[9],inactive
same,Potency,[11],inactive
same,max response,[12],6.98% (inactive)
same,Potency,[13],inactive
same,Potency,[14],inactive
same,Potency,[15],inactive
same,Potency,[16],inactive
same,Potency,[17],inactive
same,Potency,[18],inactive
O=C1CC2(CCCC2)CC(=O)N1CCCCN1CCN(c2ncccn2)CC1,Potency,[1],4.36 µM (active) and inactive
same,Potency,[2],inactive
same,Potency,[4],30.6 µM (active) and inactive
same,"activity change, positive = activation",[5]; at 42.5 µM (top of the series),-12.4% (inactive)
same,"activity change, positive = activation",[5]; at 92.4 µM (top of the series),-47% (inactive)
same,Potency,[6],43.6 µM (active) and inactive
same,Potency,[7],inactive
same,Potency,[9],inactive
same,Potency,[10],43.6 µM (active) and inactive
same,Potency,[11],inactive
same,Potency,[12],27.5 µM (active)
same,Potency,[13],inactive
same,Potency,[14],inactive
same,Potency,[15],inactive
same,Potency,[16],inactive
same,Potency,[17],38.9 µM (active) and inactive
same,Potency,[18],inactive
CN1C(=O)c2ccc([N+](=O)[O-])cc2C1=O,Potency,[1],inactive
same,Potency,[2],inactive
same,Potency,[3],inactive
same,Potency,[4],inactive
same,"activity change, positive = activation",[5]; at 92.4 µM (top of the series),7.36% (inactive)
same,Potency,[19],inactive
same,Potency,[6],inactive
same,Potency,[7],inactive
same,Potency,[8],inactive
same,Potency,[9],inactive
same,Potency,[11],inactive
same,max response,[12],0.763% (inactive)
same,Potency,[13],inactive
same,Potency,[16],inactive
same,Potency,[17],inactive
same,Potency,[18],inactive
CCn1cc(C(=O)O)c(=O)c2cc(F)c(N3CCNC(C)C3)c(F)c21 (centres undefined),Potency,[1],inactive
same,Potency,[2],inactive
same,Potency,[3],inactive
same,Potency,[4],inactive
same,"activity change, positive = activation",[5]; at 42.5 µM (top of the series),3.97% (inactive)
same,Potency,[19],inactive
same,Potency,[6],inactive
same,Potency,[7],inactive
same,Potency,[9],inactive
same,Potency,[11],inactive
same,max response,[12],14.9% (inactive)
same,Potency,[13],inactive
same,Potency,[14],inactive
same,Potency,[15],inactive
same,Potency,[16],inactive
same,Potency,[17],inactive
same,Potency,[18],inactive
CCOc1ccc2c(c1)C(C)=CC(C)(C)N2,Potency,[1],inactive
same,Potency,[2],inactive
same,Potency,[3],inactive
same,Potency,[4],inactive
same,"activity change, positive = activation",[5]; at 92.4 µM (top of the series),1.57% (inactive) and 2.85% (inactive)
same,Potency,[19],inactive
same,Potency,[6],inactive
same,Potency,[7],inactive
same,Potency,[9],inactive
same,Potency,[10],inactive
same,Potency,[11],inactive
same,max response,[12],-10.3% (inactive) and 3.02% (inactive)
same,Potency,[13],inactive
same,Potency,[15],inactive
same,Potency,[17],inactive
same,Potency,[18],inactive
c1ccc2c(c1)CCCC2C1=NCCN1 (centres undefined),Potency,[1],inactive
same,Potency,[2],inactive
same,Potency,[3],inactive
same,Potency,[6],inactive
same,Potency,[7],inactive
same,Potency,[9],inactive
same,Potency,[11],inactive
same,max response,[12],3.27% (inactive)
same,Potency,[13],inactive
same,Potency,[14],inactive
same,Potency,[17],inactive
same,Potency,[18],inactive
OCCN1CCNCC1,Potency,[1],inactive
same,Potency,[2],inactive
same,Potency,[3],inactive
same,Potency,[4],inactive
same,"activity change, positive = activation",[5]; at 92.4 µM (top of the series),9.65% (inactive) and -11.4% (inactive)
same,Potency,[19],inactive
same,Potency,[6],7.9 µM (active)
same,Potency,[7],inactive
same,Potency,[8],inactive
same,Potency,[9],inactive
same,Potency,[11],inactive
same,Potency,[12],7.9 µM (active)
same,Potency,[13],inactive
same,Potency,[14],inactive
same,Potency,[16],inactive
same,Potency,[17],inactive
same,Potency,[18],inactive
BrC1CCC(Br)C(Br)CCC(Br)C(Br)CCC1Br (centres undefined),Potency,[1],inactive
same,Potency,[2],89.4 µM (active)
same,Potency,[3],79.7 µM (active) and 95.6 µM (active)
same,Potency,[4],27.2 µM (active) and 58 µM (active)
same,"activity change, positive = activation",[5]; at 92.4 µM (top of the series),-60.1% (inactive) and -54.5% (inactive)
same,Potency,[6],inactive
same,Potency,[7],inactive
same,Potency,[8],inactive
same,Potency,[9],inactive
same,Potency,[10],inactive
same,max response,[12],-14.3% (inactive)
same,Potency,[13],inactive
same,Potency,[14],inactive
same,Potency,[16],inactive
same,Potency,[17],inactive
same,Potency,[18],inactive
O,Potency,[1],inactive
same,Potency,[2],inactive
same,Potency,[3],inactive
same,Potency,[6],inactive
same,Potency,[7],inactive
same,Potency,[9],inactive
same,Potency,[10],inactive
same,Potency,[11],inactive
same,max response,[12],0.569% (inactive) and 9.85% (inactive)
same,Potency,[13],inactive
same,Potency,[14],inactive
same,Potency,[15],inactive
same,Potency,[16],inactive
same,Potency,[17],inactive
same,Potency,[18],inactive
